Screening results from PubChem BioAssay.
Giardia kill: kills Giardia lamblia | 340,000 tested, 0.15% active | activity change, % at 7.66 µM, hits read low | Giardia lamblia trophozoite viability; in the data active = activity change below about -80%; inconclusive = between about -30% and that limit;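 also: parasites exposed to compound for two days anaerobically before the ATP read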
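ATP-content bioluminescence gauges trophozoite survival. Cells (100/well) receive compound and incubate anaerobically for 48 hrs at 37 deg C; detection reagent follows for 15-30 min at room temperature.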
FBPA coupling cs: counter-screen for Giardia aldolase inhibitors: coupling enzyme system; coupling enzyme system counterscreen, AmpLite Red fluorescence; activity change, negative = inhibition, % at 58.2 µM, hits read low; 290,000 tested, 0.67% active; in the data active = activity change below about -30%
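First, compound is pin-transferred into glyceraldehyde-3-phosphate coupling-enzyme reagent at 57.5 uM final and held 10 min at RT. Next, substrate, coupling system and AmpLite Red are added. After 20 min RT, fluorescence (525/598 nm) is read.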
ELG1 repair inh: inhibitors of ELG1-dependent DNA repair in HEK293T cells. HEK293T ELG1-luciferase reporter, luminescence, 16 h; DNA damage induced by 5-fluorouridine. Potency, µM (titrated, usually from 46.1 µM), actives largely listed as inhibitors. 330,000 tested, 2.3% active; also: nearly all actives have a fitted effect of over 55% in size
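Cells (2,000 per well) received 5-fluorouridine plus test compound or DMSO and were incubated 16 hr at 37 °C, 5% CO2. Luciferase activity was read by luminescence 30 min after ONE-Glo addition; signal suppression marked inhibition of damage-induced ELG1 function.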
Sfp PPTase inh: Sfp phosphopantetheinyl transferase inhibition; Potency, µM, usual class: inhibitors; 310,000 tested, 3.5% active; Q9F4F7; Biochemical Sfp PPTase activity, qHTS;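 also: the enzyme is Sfp with the accession as filed and its product quenches rhodamine fluorescence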
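Fluorescence-quenching assay: 15 nM Sfp-PPTase preincubated 15 min at room temperature with compound, then 5 uM rhodamine-CoA and 12.5 uM BHQ-2-labelled YbbR peptide added. Fluorescence (ex 525/em 598 nm) read at start and after 30 min; difference gives rate.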
Hits are given with their value; i = inactive; ? = inconclusive; nt = not tested or not shown. Compounds with a hit are over-represented: about 5.5% of the library has one in this group of screens. Unless noted, calls follow the shape of the dose curve; as a rule, active = well fitted curve in the direction sought with a large enough effect; inconclusive = small, poorly fitted or top-dose-only effect, or another doubt; inactive = no such curve, though single readings can be large; an effect the other way counts as inactive or inconclusive.

SMILES	Giardia kill	FBPA coupling cs	ELG1 repair inh	Sfp PPTase inh
Cc1ccc(S(=O)(=O)N2CCN(C(=O)c3cc(S(=O)(=O)N4CCOCC4)c(Cl)cc3Cl)CC2)cc1	i	nt	nt	nt
O=C1c2ccccc2C(=O)N1CCCCN(C(=O)c1cc([N+](=O)[O-])ccc1Cl)c1ccc(Cl)cc1	i	i	21µM	i
COC(=O)Nc1ccc(S(=O)(=O)N2CCCC(C(=O)Nc3cccnc3)C2)cc1 (stereo not given)	i	i	i	i
COc1cc(NC(=O)c2cc3c(C)nc4ccccc4c3o2)cc(OC)c1OC	i	i	7.3µM	i
COC(=O)C1CCCCN1C(=O)c1cc(COc2cccc3cnccc23)on1 (stereo not given)	nt	nt	1.5µM	i
CC1=Nn2c(nnc2-c2cc(-c3ccccc3)n[nH]2)SC1	i	i	i	i
Cc1ccc(C(=O)N2[C@@H]3CN(C)C(=O)[C@@]2(C)[C@H]2C(=O)N(C)C(=O)[C@@H]32)cc1	i	nt	nt	nt
COc1ccccc1CNC(=O)CSc1ccc(C(=O)Nc2ccccc2OC)cc1[N+](=O)[O-]	i	i	?	50.1µM
CCOC(=O)C1=C(C)c2ccccc2N(C(=O)OC)C1(C)C(=O)OCC (stereo not given)	i	i	i	3.5µM
NC(=O)c1ncn([C@@H]2O[C@H](CNCc3ccc(OCC(=O)Nc4ccccn4)cc3)[C@@H](O)[C@H]2O)n1	i	nt	nt	nt
Cn1c(N2CCOCC2)c(/C=N/OC(=O)c2cccnc2Cl)c2ccccc21	i	i	?	22µM
CCOC(=O)c1ccc(NC(=O)C2CCCN(S(=O)(=O)c3ccc(F)cc3)C2)cc1 (stereo not given)	i	i	16µM	i
CCn1ccnc1CN1CCc2c([nH]c3ccccc23)C1CC(C)C (stereo not given)	i	i	23µM	i
COC(=O)C/C=C\[C@@H](C)[C@@H](/C=N\OCC[C@@H]1C=C[C@H](OC(C)=O)[C@H](COC(C)=O)O1)OC	nt	i	nt	1µM
CN1CCN(CC(O)COC(c2ccccc2)c2ccccc2)CC1 (stereo not given)	i	i	i	i
CCOC(=O)c1c(NC(=O)COC(=O)c2cccnc2OCC)sc(C(=O)N(CC)CC)c1C	i	nt	7.3µM	nt
COc1ccccc1NC(=O)N1CCN(c2cc(-c3ccccc3)nc3ncnn23)CC1	i	i	13µM	i
COc1cc(NC(=O)c2cc([N+](=O)[O-])ccc2NC(=O)CNCc2ccccn2)cc(OC)c1	i	i	6.5µM	i
Cn1ncc(S(=O)(=O)Cc2ccccc2)c(Cl)c1=O	i	i	i	6.3µM
O=C(CNC(=O)c1ccc(Br)o1)NCC(=O)OCc1ccccc1	i	nt	i	nt
Cc1c[nH]c2cccc(OCC(O)CNC(C)(C)C)c12 (stereo not given)	i	-35	i	i
COc1ccc(/C=N/n2c(-c3cc(C)[nH]n3)n[nH]c2=S)cc1	i	i	i	i
CC(C)[C@H](NS(=O)(=O)c1ccccc1)C(=O)OCn1nnc2ccccc2c1=O	i	i	?	i
COc1cc(CNCc2ccccn2)ccc1OCC(N)=O	i	nt	?	89.1µM
CCOC(=O)N1CCc2c(sc(NC(=O)c3ccc(Cl)s3)c2C(N)=O)C1	nt	i	i	50µM
SMILES	Giardia kill	FBPA coupling cs	ELG1 repair inh	Sfp PPTase inh
CCCNC(=O)c1cccc(Cn2nc(C)c(Br)c2C)c1	i	i	?	i
O=C(Nc1nnc(-c2ccco2)s1)C1CCCCC1	i	i	?	50µM
COCC(C)n1c(C)cc(C(=O)COc2ccc(N(C)S(=O)(=O)c3ccc(NC(C)=O)cc3)cc2)c1C (stereo not given)	i	nt	4.1µM	nt
Cc1cccc(N(Cc2cc3ccc(C)cc3[nH]c2=O)C(=O)c2ccco2)c1	i	i	?	22µM
COc1cccc(C(=O)CSc2nnc(-c3ccco3)n2CC2CCCO2)c1 (stereo not given)	i	i	i	i
S=C(c1ccc(-c2ccc(Cl)c(Cl)c2)o1)N1CCOCC1	i	i	?	16µM
CCOC(=O)c1c(-c2ccccc2)csc1NC(=O)c1nn(CC)cc1Br	i	i	12µM	i
CCS(=O)(=O)c1nc(S(=O)(=O)c2ccc(Cl)cc2)c(N2CCC(O)CC2)s1	i	nt	i	i
CN(C)S(=O)(=O)c1cccc(NC(=O)c2ccc(COc3ccccc3)cc2)c1	i	i	12µM	i
O=c1[nH]cnc2c1ncn2C1OC(CO)C(O)C1O (stereo not given)	i	i	nt	?
CN(C)C(=O)CSc1nnc(-c2ccncc2)n1Cc1ccco1	i	i	i	i
CCCCc1ncc(CN2CCC(n3nccc3NC(=O)c3ccccc3Cl)CC2)[nH]1	i	nt	10µM	i
CCc1cc2cc(C)cc(C)c2nc1SCC(=O)N1CCN(C(=O)c2ccco2)CC1	i	i	8.2µM	?
CCN1CCCC1CNC(=O)Cn1cc(C)c(=O)[nH]c1=O (stereo not given)	i	nt	nt	nt
O=C(CSc1nnc(-c2ccccc2)c2ccccc12)NCC1CCCO1 (stereo not given)	nt	i	i	i
CS(=O)(=O)N1CCC2(CCCN(C(c3ccccc3)c3ccccc3)C2)CC1	nt	i	nt	i
CCN(CC)CCn1c(NCc2ccccn2)nc2ccccc21	i	i	i	?
Cc1ccc(C(=O)NC(=S)N2CCN(c3ccc([N+](=O)[O-])cc3)CC2)cc1	i	i	i	i
CCc1nc(N2CCN(C(=O)c3ccco3)CC2)c2c3c(sc2n1)CCCC3	i	i	?	i
CC[C@](C)(CN(C)C)OC(=O)c1ccccc1	nt	i	nt	i
Cc1cccc(C)c1NC(=O)/C(=C/c1ccco1)c1ccccc1	i	i	i	22µM
Cc1cc(SCC(=O)N/N=C/c2ccc(O)c(O)c2O)c(C)cc1Br	i	-32	i	10µM
COc1ccc(-c2cc(CCC(=O)N3CCN(c4cc(C)ccc4C)CC3)[nH]n2)cc1	i	nt	?	nt
COc1cc(C2CC(=O)N3CN(c4ccccc4C)CSC3=C2C#N)cc(OC)c1OC (stereo not given)	nt	-36	i	2.8µM
COc1cccc(N2CCN(C(=O)CCNS(=O)(=O)c3ccc(F)c(F)c3)CC2)c1	i	nt	?	nt
SMILES	Giardia kill	FBPA coupling cs	ELG1 repair inh	Sfp PPTase inh
Cc1cnc(C(=O)OCc2cc(=O)n3c(C)cccc3n2)cn1	i	nt	?	nt
O=C(N/N=C/C=C/c1ccccc1[N+](=O)[O-])c1cccnc1	i	i	i	i
Cc1ccc2c(c1)c(N=Nc1ccc([N+](=O)[O-])cc1)c(O)n2C	i	i	i	i
O=C(Cc1n[nH]c(=O)c2ccccc12)OCC(=O)c1ccc(F)c(F)c1	i	nt	i	nt
CC1=CCc2c(cc3oc(C)cc(=O)c3c2O)OC1	nt	i	nt	i
CCCn1c(N)c(C(=O)CSc2nnc(-c3ccco3)n2Cc2ccccc2)c(=O)[nH]c1=O	i	i	15µM	i
Cn1c(=O)c2c(nc(CN3CCc4ccccc4C3)n2Cc2cccc(Cl)c2)n(C)c1=O	i	i	?	i
CCN(CC)CCOC(=O)C1(c2ccc(OC)c(OC)c2)CCCC1	i	i	i	79.4µM
CC[C@]12c3[nH]c4cc(-c5ccco5)ccc4c3CCN1C(=O)[C@@H](CC(=O)NCc1ccc(OC)c(OC)c1)C[C@@H]2C(=O)N1CCN(C(=O)c2ccco2)CC1	i	nt	?	nt
COC(=O)C1=C[C@@H](C(=O)OC)[C@@H]2C3=C(C(=O)[C@]2(C)NC(=O)c2ccccc2)[C@H](C)[C@@H]2C(=O)NC(=O)[C@@H]2[C@@H]3C1	i	i	nt	i
COCCC(=O)Nc1ccc2c(c1)CN(C(=O)CSC)CC2	i	i	?	i
O=C1CN(C(=O)c2ccc(Br)o2)C(c2ccc(F)cc2)c2cc(Cl)ccc2N1 (stereo not given)	i	i	?	i
O=C(O)c1ccccc1C(=O)c1ccc2c(c1)N(Cc1cccc(F)c1)C(=O)CO2	i	-42	i	i
COc1ccc(-c2c(-c3ccsc3)oc(=O)c3cc(OC)c(OC)cc23)cn1	i	nt	?	nt
